The results in this text go back to ChEMBL document CHEMBL1961873, “Compounds: GSK PKIS; Assays: Nanosyn kinase panel” (2012).

In test [1] the target is Sphingosine kinase 1 (Homo sapiens) (UniProt Q9NYA1). The settings on record: at 1 µM.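 Note: mean SPHK1 inhibition value reported from the GSK PKIS kinase panel screen.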
For test [2], the target named is T1, Sphingosine kinase 2 (Homo sapiens) (UniProt Q9NRA0).
T1 sequence (whole entry): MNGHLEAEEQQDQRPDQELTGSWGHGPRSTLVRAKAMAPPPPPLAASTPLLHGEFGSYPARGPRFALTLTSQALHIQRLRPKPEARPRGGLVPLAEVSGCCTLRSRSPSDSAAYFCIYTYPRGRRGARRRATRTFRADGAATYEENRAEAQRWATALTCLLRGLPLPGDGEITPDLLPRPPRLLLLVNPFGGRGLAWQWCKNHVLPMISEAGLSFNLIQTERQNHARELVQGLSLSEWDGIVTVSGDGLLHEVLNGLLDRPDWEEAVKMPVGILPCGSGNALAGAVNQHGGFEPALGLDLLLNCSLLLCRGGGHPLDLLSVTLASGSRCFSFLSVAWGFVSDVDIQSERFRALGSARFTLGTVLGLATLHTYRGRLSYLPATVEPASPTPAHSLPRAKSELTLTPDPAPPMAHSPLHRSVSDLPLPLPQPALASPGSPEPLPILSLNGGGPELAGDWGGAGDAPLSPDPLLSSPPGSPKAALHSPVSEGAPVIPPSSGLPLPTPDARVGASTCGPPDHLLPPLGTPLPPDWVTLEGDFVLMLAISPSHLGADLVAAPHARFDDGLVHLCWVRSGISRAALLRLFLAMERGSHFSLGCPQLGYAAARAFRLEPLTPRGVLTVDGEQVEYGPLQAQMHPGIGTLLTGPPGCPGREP
As to conditions: at 0.1 µM.

For test [3], the target named is T1, Sphingosine kinase 2 (Homo sapiens). As to conditions: at 1 µM.
Test [4] concerns the target Casein kinase II subunit alpha (Homo sapiens) (UniProt P68400). The settings on record: at 0.1 µM.
The target is the same in test [5]. As to conditions: at 1 µM.
The target in test [6] is T2, Inhibitor of nuclear factor kappa-B kinase subunit alpha (Homo sapiens) (UniProt O15111).
T2 sequence (whole entry): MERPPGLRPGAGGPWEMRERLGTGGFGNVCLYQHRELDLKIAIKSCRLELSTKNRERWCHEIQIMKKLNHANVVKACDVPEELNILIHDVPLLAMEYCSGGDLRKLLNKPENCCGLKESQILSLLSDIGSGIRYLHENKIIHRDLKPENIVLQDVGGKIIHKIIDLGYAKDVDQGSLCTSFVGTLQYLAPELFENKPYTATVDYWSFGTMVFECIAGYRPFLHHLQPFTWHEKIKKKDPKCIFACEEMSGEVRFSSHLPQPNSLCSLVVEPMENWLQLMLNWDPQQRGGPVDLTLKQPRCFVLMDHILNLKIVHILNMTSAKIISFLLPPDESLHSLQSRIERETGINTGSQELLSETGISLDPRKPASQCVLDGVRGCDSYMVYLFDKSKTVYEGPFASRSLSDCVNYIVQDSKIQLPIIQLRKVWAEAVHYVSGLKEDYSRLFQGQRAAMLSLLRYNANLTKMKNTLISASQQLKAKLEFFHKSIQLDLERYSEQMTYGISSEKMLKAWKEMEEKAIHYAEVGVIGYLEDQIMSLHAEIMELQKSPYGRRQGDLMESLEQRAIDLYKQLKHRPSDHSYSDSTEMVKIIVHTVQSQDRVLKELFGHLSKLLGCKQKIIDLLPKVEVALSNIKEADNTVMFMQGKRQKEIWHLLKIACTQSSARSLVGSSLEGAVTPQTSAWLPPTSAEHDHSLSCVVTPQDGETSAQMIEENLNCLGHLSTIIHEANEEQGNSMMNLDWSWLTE
The settings on record: at 0.1 µM.

In test [7] the target is T2, Inhibitor of nuclear factor kappa-B kinase subunit alpha (Homo sapiens). The settings on record: at 1 µM.
Test [8] addresses T3, Inhibitor of nuclear factor kappa-B kinase subunit beta (Homo sapiens) (UniProt O14920).
T3 sequence (whole entry): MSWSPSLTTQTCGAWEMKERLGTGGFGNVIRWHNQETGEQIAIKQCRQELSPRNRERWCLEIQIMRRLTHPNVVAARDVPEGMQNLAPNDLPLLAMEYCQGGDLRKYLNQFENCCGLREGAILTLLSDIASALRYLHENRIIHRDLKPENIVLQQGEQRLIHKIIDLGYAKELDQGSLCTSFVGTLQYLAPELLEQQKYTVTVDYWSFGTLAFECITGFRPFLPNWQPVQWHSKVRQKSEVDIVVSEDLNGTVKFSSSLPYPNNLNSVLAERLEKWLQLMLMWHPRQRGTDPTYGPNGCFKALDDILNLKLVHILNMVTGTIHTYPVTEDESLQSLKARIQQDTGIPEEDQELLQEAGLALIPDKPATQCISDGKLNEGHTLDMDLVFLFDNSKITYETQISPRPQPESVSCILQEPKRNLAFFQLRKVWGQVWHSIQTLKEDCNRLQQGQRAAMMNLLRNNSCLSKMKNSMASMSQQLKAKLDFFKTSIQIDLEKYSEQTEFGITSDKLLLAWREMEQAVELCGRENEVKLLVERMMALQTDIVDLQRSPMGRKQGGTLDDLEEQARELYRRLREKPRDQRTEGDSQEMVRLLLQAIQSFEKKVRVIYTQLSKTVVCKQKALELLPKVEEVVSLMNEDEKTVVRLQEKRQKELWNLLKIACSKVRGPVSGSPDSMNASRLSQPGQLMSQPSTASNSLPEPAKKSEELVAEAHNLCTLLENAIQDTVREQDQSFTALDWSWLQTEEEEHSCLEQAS
As to conditions: at 0.1 µM.

Test [9] concerns the target T3, Inhibitor of nuclear factor kappa-B kinase subunit beta (Homo sapiens). The settings on record: at 1 µM.
The target of test [10] is T4, Inhibitor of nuclear factor kappa-B kinase subunit epsilon (Homo sapiens) (UniProt Q14164).
T4 sequence (whole entry): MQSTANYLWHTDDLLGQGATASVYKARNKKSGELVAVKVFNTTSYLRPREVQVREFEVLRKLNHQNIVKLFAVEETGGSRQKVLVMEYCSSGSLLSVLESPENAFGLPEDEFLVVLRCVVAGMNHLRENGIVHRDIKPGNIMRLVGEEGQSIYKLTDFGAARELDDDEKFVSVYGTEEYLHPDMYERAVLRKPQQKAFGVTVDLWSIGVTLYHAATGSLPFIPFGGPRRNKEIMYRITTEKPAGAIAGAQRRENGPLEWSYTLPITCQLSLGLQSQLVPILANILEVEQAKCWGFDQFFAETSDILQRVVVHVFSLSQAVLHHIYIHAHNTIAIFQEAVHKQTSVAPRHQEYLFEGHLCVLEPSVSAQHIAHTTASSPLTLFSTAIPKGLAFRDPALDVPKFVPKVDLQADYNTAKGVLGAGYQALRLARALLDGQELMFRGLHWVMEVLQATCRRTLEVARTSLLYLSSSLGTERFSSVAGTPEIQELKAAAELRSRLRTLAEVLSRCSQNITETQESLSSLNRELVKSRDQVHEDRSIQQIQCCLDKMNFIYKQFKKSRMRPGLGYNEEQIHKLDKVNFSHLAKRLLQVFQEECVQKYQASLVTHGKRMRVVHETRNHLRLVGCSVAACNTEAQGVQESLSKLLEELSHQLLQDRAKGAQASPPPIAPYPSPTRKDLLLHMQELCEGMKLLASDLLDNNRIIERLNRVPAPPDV
The settings on record: at 0.1 µM.

For test [11], the target named is T4, Inhibitor of nuclear factor kappa-B kinase subunit epsilon (Homo sapiens). As to conditions: at 1 µM.
Test [12] deals with T5, Serine/threonine-protein kinase Nek1 (Homo sapiens) (UniProt Q96PY6).
T5 sequence (whole entry): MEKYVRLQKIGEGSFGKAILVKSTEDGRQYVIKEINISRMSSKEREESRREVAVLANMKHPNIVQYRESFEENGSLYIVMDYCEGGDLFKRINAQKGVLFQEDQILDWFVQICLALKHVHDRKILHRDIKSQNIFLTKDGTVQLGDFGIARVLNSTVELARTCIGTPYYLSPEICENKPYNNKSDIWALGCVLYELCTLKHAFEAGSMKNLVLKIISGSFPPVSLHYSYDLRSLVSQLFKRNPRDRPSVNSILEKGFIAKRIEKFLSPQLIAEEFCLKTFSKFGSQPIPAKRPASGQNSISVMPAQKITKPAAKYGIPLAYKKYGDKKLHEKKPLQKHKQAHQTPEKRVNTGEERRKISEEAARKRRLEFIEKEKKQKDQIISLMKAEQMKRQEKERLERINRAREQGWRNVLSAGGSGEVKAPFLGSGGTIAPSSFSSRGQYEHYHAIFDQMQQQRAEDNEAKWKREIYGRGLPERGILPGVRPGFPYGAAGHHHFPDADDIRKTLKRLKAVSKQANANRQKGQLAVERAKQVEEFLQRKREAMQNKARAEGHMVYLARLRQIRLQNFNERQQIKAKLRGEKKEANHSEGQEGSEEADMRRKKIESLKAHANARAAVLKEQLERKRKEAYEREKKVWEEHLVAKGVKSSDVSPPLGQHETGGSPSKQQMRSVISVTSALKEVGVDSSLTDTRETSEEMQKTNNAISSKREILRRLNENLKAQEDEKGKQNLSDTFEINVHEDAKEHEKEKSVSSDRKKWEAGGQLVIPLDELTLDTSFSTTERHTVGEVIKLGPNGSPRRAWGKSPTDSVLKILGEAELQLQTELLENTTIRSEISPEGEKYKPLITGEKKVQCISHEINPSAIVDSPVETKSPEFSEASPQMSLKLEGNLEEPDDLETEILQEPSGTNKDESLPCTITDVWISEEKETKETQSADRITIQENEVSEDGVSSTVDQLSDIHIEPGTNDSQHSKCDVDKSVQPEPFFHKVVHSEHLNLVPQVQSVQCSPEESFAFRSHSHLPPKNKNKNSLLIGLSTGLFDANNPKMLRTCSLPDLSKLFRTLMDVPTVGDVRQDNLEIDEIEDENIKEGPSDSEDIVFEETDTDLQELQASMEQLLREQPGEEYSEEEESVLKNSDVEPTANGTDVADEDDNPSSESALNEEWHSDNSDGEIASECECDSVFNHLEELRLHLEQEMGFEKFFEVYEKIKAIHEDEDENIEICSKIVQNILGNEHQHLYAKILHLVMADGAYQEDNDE
As to conditions: at 0.1 µM.

The target in test [13] is T5, Serine/threonine-protein kinase Nek1 (Homo sapiens). As to conditions: at 1 µM.
The target in test [14] is T6, Serine/threonine-protein kinase Nek2 (Homo sapiens) (UniProt P51955).
T6 sequence (whole entry): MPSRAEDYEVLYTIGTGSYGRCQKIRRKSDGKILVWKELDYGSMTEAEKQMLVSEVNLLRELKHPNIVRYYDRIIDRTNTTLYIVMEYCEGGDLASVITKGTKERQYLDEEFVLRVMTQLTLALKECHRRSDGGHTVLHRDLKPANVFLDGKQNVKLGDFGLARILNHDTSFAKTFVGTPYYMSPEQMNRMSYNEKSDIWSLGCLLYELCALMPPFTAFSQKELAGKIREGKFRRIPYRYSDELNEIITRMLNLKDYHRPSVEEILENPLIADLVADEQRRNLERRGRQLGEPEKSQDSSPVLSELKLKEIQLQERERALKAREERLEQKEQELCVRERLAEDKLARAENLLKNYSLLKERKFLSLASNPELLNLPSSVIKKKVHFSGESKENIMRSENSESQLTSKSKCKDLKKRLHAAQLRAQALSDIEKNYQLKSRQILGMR
The settings on record: at 0.1 µM.

Test [15] has as its target T6, Serine/threonine-protein kinase Nek2 (Homo sapiens). The settings on record: at 1 µM.
Test [16] deals with Serine/threonine-protein kinase Nek6 (Homo sapiens) (UniProt Q9HC98). The settings on record: at 0.1 µM.
The target is the same in test [17]. The settings on record: at 1 µM.
The target of test [18] is Serine/threonine-protein kinase Nek7 (Homo sapiens) (UniProt Q8TDX7). As to conditions: at 0.1 µM.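 Note: figures are averaged percent inhibition of NEK7 kinase.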
For test [19], the target named is T7, Serine/threonine-protein kinase Nek9 (Homo sapiens) (UniProt Q8TD19).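 Note: reported value is the mean percent inhibition of NEK9.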
T7 sequence (whole entry): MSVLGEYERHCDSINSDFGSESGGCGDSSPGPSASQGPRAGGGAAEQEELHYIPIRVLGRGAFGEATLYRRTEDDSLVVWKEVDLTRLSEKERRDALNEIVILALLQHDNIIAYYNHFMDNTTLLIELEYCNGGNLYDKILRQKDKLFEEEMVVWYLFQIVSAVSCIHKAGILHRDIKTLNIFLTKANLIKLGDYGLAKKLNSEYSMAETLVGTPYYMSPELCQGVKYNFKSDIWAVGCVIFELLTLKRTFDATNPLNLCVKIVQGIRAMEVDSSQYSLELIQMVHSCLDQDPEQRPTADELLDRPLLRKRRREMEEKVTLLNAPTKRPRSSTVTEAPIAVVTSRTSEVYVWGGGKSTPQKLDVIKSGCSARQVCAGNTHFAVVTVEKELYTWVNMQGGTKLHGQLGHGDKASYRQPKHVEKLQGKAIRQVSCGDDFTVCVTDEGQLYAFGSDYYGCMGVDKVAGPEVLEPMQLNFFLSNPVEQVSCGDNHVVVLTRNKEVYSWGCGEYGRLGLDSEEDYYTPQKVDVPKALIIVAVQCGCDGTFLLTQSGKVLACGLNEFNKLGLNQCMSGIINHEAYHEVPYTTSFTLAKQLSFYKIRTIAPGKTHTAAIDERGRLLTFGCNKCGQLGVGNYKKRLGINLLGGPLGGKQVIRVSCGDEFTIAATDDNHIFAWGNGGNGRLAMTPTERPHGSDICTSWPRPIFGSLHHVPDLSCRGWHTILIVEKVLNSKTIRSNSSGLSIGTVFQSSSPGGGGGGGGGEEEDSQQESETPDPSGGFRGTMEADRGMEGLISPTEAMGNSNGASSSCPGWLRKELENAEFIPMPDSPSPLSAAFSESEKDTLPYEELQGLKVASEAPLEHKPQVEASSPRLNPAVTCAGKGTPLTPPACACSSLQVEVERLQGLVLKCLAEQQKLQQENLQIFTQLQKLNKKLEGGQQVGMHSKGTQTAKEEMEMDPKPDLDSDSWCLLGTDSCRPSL
The settings on record: at 0.1 µM.

Chain of Serine/threonine-protein kinase Nek6 (Homo sapiens) (Q9HC98 whole entry): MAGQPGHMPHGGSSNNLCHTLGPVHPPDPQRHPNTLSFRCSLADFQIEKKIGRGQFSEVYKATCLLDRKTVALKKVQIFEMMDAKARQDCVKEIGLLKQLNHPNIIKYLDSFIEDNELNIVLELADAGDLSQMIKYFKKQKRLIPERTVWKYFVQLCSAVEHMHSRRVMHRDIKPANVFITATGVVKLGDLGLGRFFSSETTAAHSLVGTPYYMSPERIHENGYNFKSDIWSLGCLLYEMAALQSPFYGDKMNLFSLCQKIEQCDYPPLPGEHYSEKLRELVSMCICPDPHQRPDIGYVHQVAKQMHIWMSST
Chain of Casein kinase II subunit alpha (Homo sapiens) (P68400 whole entry, looked up): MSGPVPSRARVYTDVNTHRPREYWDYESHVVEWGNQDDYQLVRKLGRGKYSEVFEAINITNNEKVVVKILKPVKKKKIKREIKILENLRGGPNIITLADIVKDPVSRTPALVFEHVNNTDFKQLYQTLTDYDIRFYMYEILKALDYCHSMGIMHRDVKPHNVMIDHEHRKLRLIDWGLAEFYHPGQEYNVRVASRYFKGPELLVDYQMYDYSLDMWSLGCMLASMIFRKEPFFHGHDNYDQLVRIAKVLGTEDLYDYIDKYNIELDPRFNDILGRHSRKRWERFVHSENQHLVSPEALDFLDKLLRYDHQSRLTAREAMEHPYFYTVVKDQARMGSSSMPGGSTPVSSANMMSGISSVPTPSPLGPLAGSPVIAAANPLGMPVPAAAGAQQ
Chain of Serine/threonine-protein kinase Nek7 (Homo sapiens) (Q8TDX7 whole entry, looked up): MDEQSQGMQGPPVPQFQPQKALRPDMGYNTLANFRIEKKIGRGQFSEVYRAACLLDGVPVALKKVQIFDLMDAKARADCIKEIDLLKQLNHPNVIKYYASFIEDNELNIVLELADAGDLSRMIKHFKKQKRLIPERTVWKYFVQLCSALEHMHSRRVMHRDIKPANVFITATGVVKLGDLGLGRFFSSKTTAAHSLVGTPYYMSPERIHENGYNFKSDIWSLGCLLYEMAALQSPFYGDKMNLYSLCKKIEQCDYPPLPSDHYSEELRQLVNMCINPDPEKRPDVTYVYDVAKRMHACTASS
Chain of Sphingosine kinase 1 (Homo sapiens) (Q9NYA1 whole entry): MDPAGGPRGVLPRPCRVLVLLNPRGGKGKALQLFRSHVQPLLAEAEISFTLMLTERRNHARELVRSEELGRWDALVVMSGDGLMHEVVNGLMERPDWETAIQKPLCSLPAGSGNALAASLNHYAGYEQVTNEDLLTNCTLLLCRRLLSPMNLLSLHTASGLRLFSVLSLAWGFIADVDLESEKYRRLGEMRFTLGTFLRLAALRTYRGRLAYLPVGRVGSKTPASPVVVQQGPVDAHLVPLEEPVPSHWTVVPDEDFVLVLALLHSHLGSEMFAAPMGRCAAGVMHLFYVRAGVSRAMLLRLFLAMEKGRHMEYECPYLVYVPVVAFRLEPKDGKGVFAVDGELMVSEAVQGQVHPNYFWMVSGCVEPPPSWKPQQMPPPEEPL

Regarding `COc1cc2ncn(-c3cc(OCc4ccccc4C(F)(F)F)c(C(C)=O)s3)c2cc1OC`, the inhibition in [1] is -6.56%; in [2], -0.29%; in [3], -1.72%; in [4] it was 5.99%; in test [5] it was 2.45%; in test [6], 2.23%. The inhibition was 7.97% in [7]; 5.2% in [8]; 9.05% in test [9]; 6.32% in [10]; 4.7% in test [11]; 2.21% in [12]. In addition, the inhibition came out at 1.9% in test [13]; 3.91% in [14]; 4.69% in [15]; 1.95% in [16]; 3.34% in [17]; 1.7% in [18]. Also, the inhibition in [19] was 8.54%.
